Counter-ions that a name gives are not always drawn. Whole data set: some 2,800 compounds, median “cell viability relative to vehicle” near 0.98, cut for the lowest 2% near 0.45. The sample holds the lowest values, similar compounds and a random draw of the others, so the mix is not that of the screen.
test system: NCI-H2228 alectinib-DTP; assay: cell viability relative to vehicle (fraction of vehicle); NCI-H2228 is an ALK-positive lung cancer line and DTP means drug-tolerant persister; higher = less growth inhibition; settings: 100 nM; treatment time 6 days
In short: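 Drug-tolerant persister NCI-H2228 cells, produced by 13 days in 1000 nM of a targeted drug, and their parental counterparts were seeded into 384-well plates and, the following day, given the 3114-agent TargetMol anti-cancer compound library at 100 nM or DMSO vehicle. After 6 days, the CellTiter-Glo 3D Cell Viability Assay was used to read ATP. Each entry reports viability compared with vehicle-treated cells.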

First: COc1ccc(C(c2c[nH]c3ccccc23)c2c[nH]c3ccccc23)cc1
Second: Oc1cc(-c2nc(-c3ccccc3)[nH]c2-c2ccncc2)ccc1Cl
The cell viability of the first is lower: 1.04 for the first, 1.22 for the second.

First: CC1(C)CC[C@]2(C(=O)O)CC[C@]3(C)C(=CC[C@@H]4[C@@]5(C)C[C@@H](O)[C@H](O)C(C)(C)[C@@H]5CC[C@]43C)[C@@H]2C1 [Maslinic acid]
Second: CC(=O)O[C@H]1CC(=O)OC(C)(C)[C@@H]2CC(=O)[C@]3(C)[C@H](CC[C@@]4(C)[C@@H](c5ccoc5)OC(=O)[C@H]5O[C@]543)[C@@]12C [Nomilin]
The cell viability of the first is lower: 0.962 for the first, 1.15 for the second.

Compared with `CC(=O)c1ccc(NC2=C(Cl)C(=O)c3ccccc3C2=O)cc1`, `O=C(O)c1ccc2c(c1)C(=O)c1ccccc1C2=O` is higher in cell viability: 0.908 for the first, 1.08 for the second.

First: COC(=O)c1cc(O)c(O)c(O)c1 [Methyl gallate]
Second: COC(=O)c1c2c(c3ccccc3c1O)OC(C)(C)C=C2 [Mollugin]
The cell viability of the first is higher: 1.07 for the first, 1.05 for the second.

First: OC1CCC(Oc2cccc3cnc(Nc4ccc5nc[nH]c5c4)nc23)CC1 (stereo not given)
Second: C=CC(=O)Nc1cccc(Oc2nc(Nc3ccc(N4CCN(C)CC4)c(F)c3)nc3[nH]ccc23)c1 [Avitinib]
The cell viability of the first is higher: 1.02 for the first, 0.747 for the second.

First: Cc1nn(C)cc1-c1nc2c(N3CCN(Cc4ccc(Cl)cc4)CC3)c(Cl)cnc2[nH]1
Second: Cc1nc(Nc2ncc(C(=O)Nc3c(C)cccc3Cl)s2)cc(N2CCN(CCO)CC2)n1 [Dasatinib monohydrate]
The cell viability of the first is higher: 0.998 for the first, 0.489 for the second.

First: CCCCC/C=C\C/C=C\CCCCCCCC(=O)O [Linoleic acid]
Second: N[C@@H](CCCCNC(=O)C(F)(F)F)C(=O)O [N-6-Trifluoroacetyl-L-lysine]
The cell viability of the first is lower: 0.87 for the first, 0.966 for the second.

First: Cc1c(C)c(NCC(=O)N(C)C2CCN(Cc3ccc(C(N)=O)cc3)CC2)c(C)c(C)c1N
Second: CCNC(=O)c1noc(-c2cc(C(C)C)c(O)cc2O)c1-c1ccc(CN2CCOCC2)cc1 [Luminespib]
The cell viability of the first is higher: 0.837 for the first, 0.48 for the second.

Going from `O=C(Nc1ccc(CN2CCOCC2)cc1)c1ccc(-c2cccc(Cl)c2)o1` to `COCCN1CCN(Cc2ccc(-c3n[nH]c4c3C(=O)c3c(NC(=O)NN5CCOCC5)cccc3-4)cc2)CC1`, the cell viability falls from 0.816 to 0.3.

Compared with `CONC(=O)Nc1ccc(-c2sc3c(c2CN(C)C)c(=O)n(-c2ccc(OC)nn2)c(=O)n3Cc2c(F)cccc2F)cc1` [Relugolix], `COc1cc2nccc(Oc3ccc(NC(=O)c4cn(C(C)C)c(=O)n(-c5ccc(F)cc5)c4=O)cc3F)c2cc1OC` is lower in cell viability: 1.12 for the first, 0.893 for the second.

Compared with `COc1ccc(S(=O)(=O)/N=C2\C=CC=C\C2=C/C=C2C=CN(O)C=C2)cc1`, `O=C(O)c1ccc(S(=O)(=O)N(Cc2ccc(OC(F)(F)F)cc2)c2ncc(C(F)(F)F)cc2Cl)cc1` is higher in cell viability: 0.935 for the first, 0.969 for the second.

First: Cc1c(O)c(C)c2c(c1O)C(=O)C[C@@H](c1ccc(O)cc1)O2 [Farrerol]
Second: CC(=O)O[C@H](CC=C(C)C)C1=CC(=O)c2c(O)ccc(O)c2C1=O [Acetyl shikonin]
The cell viability of the first is lower: 0.874 for the first, 1.05 for the second.

Going from `CN1CCN(CCCNc2ncc(Cl)c(-c3cc4c(C(=O)NC5CC5)cccc4s3)n2)CC1` to `Cc1nc(Nc2ncc(C(=O)Nc3c(C)cccc3Cl)s2)cc(N2CCN(CCO)CC2)n1` [Dasatinib], the cell viability falls from 0.958 to 0.348.

Going from `Cc1cc(Nc2cc(N3CCN(C)CC3)nc(Sc3ccc(NC(=O)C4CC4)cc3)n2)n[nH]1` [Tozasertib] to `Cc1ccc(C(=O)Nc2ccc(CN3CCN(C)CC3)c(C(F)(F)F)c2)cc1C#Cc1cnc2[nH]ncc2c1`, the cell viability falls from 0.762 to 0.423.

Going from `Cc1nn2c([nH]c(=O)c3cccnc32)c1C#N` to `Cc1nc2cccc(N)c2c(=O)n1C1CCC(=O)NC1=O` (stereo not given) [Avadomide], the cell viability falls from 1.02 to 0.982.

First: O=C(NOCCO)c1cc(CN2OCCCC2=O)c(F)c(F)c1Nc1ccc(I)cc1F
Second: CCN1CCN(Cc2ccc(NC(=O)c3ccc(C)c(NC(=O)c4cncc(-c5cccs5)c4)c3)cc2C(F)(F)F)CC1
The cell viability of the first is higher: 0.84 for the first, 0.789 for the second.

Compared with `CC(C)Oc1ccc(-c2nn([C@@H](C)c3oc4ccc(F)cc4c(=O)c3-c3cccc(F)c3)c3ncnc(N)c23)cc1F`, `CC(C)n1nc(-c2ccc3oc(N)nc3c2)c2c(N)ncnc21` is lower in cell viability: 0.937 for the first, 0.37 for the second.

Going from `CC(C)n1nc(-c2cc3cc(O)ccc3[nH]2)c2c(N)ncnc21` [Torkinib] to `CONC(=O)c1ccccc1Nc1cc(Nc2cc(C)nn2C(C)C)ncc1Cl`, the cell viability rises from 0.733 to 0.889.

Going from `Nc1ccc(-c2cnc(N)c(-c3ccc(Cl)cc3)c2)cn1` to `Nc1ccc(-c2ccc3ncc4ccc(=O)n(-c5cccc(C(F)(F)F)c5)c4c3c2)cn1` [Torin 2], the cell viability falls from 1.07 to 0.414.

First: CC(C)CN(CC(=O)N1CCN(CC(OCc2ccc3ccccc3c2)c2ccc(Cl)cc2Cl)CC1)CC(C)C (stereo not given)
Second: CCC(=O)N1CCN(c2ccc(-n3c(=O)ccc4cnc5ccc(-c6cnc7ccccc7c6)cc5c43)cc2C(F)(F)F)CC1 [Torin 1]
The cell viability of the first is higher: 1.12 for the first, 0.437 for the second.

First: CC(=O)O[C@@H]1C[C@H](O)[C@@]23CO[C@@H](O)[C@]1(C)[C@@H]2C[C@@H](O)[C@]1(C)[C@@H]3C(=O)[C@H](OC(C)=O)[C@@]2(C)[C@H](c3ccoc3)C[C@H]3O[C@]321 [Toosendanin]
Second: COC[C@H](NC(=O)c1cnc(C)s1)C(=O)N[C@@H](COC)C(=O)N[C@@H](Cc1ccccc1)C(=O)[C@@]1(C)CO1 [Oprozomib]
The cell viability of the first is higher: 0.408 for the first, 0.371 for the second.

First: C[C@H](O)[C@@H](O)[C@@H](O)[C@H](O)C=O [L-(-)-Fucose]
Second: CC(=O)NC(Cc1ccccc1)C(=O)O (stereo not given) [Afalanine]
The cell viability of the first is higher: 1.09 for the first, 0.984 for the second.

Going from `O=C(Nc1ccc2[nH]nc(-c3ccncc3)c2c1)[C@@H]1CCN(CC(=O)N2CCN(c3ccc(-c4ncccn4)cc3)CC2)C1` to `Cc1ncc(NC(=O)c2ccc(CN3CCN(C)CC3)c(C(F)(F)F)c2)cc1Nc1nccc(-c2cccnc2)n1` [Flumatinib], the cell viability rises from 0.831 to 1.15.

First: COc1ccccc1C(=O)Nc1cc2c(cc1N1CCCCC1)n(C)c(=O)n2C
Second: CC(C)n1c(=O)n(C)c2cnc3cc(F)c(-c4ccc(OCCCN5CCCCC5)nc4)cc3c21
The cell viability of the first is higher: 0.977 for the first, 0.883 for the second.

First: Cc1nc(Nc2ccc(F)cc2)nc(N2CCc3ccccc3C2C)c1C (stereo not given) [Revaprazan hydrochloride]
Second: Cc1cc(Nc2ncc3c(n2)N(C)C(=O)N(c2cc(NC(=O)c4cccc(C(F)(F)F)c4)ccc2C)C3)n(C)n1 [Pluripotin]
The cell viability of the first is higher: 0.852 for the first, 0.301 for the second.

Going from `Cc1cc(C(=O)Nc2cccc(C(=O)Nc3cccc(C(F)(F)F)c3)c2)on1` to `Cc1ccc(C(=O)Nc2cccc(C(F)(F)F)c2)cc1Nc1nc(-c2cccnc2)nc2c1cnn2C`, the cell viability falls from 1.1 to 0.974.

First: Cc1c(CN2CCN(C(=O)[C@H](C)O)CC2)sc2c(N3CCOCC3)nc(-c3cnc(N)nc3)nc12 [Apitolisib]
Second: Cc1c(CN2CCN(S(C)(=O)=O)CC2)sc2c(N3CCOCC3)nc(-c3cnc(N)nc3)nc12
The cell viability of the first is lower: 0.434 for the first, 0.514 for the second.

Going from `COC1(c2sc3c(N4CCOCC4)nc(-c4cnc(N)nc4)nc3c2C)COC1` to `Cn1nccc1Nc1nccc(-c2cc3c(s2)C(C)(C)N(CCN2CCOCC2)C3=O)n1`, the cell viability rises from 0.496 to 1.06.

Going from `COc1ccc(-c2ccc3ncc4c(c3c2)n(-c2ccc(N3CCNCC3)c(C(F)(F)F)c2)c(=O)n4C)cn1` to `CN(C)CCCOc1ccc(-c2ccc3ncc4c(c3c2)n(C2CCOCC2)c(=O)n4C)cn1`, the cell viability rises from 0.373 to 0.878.

Going from `CCC(=O)N1CC[C@H](Nc2ncnc3c2CN(c2cnc(OC)c(C(F)(F)F)c2)CC3)C1` [Leniolisib] to `Cc1ccc(C(=O)Nc2ccc(CN3CCN(C)CC3)c(C(F)(F)F)c2)cc1C#Cc1cnc2[nH]ncc2c1` [GZD824 Dimesylate], the cell viability falls from 0.904 to 0.33.

Compared with `Cn1cc(C2=C(c3cccc(N)c3)C(=O)NC2=O)c2ccccc21`, `CC(NC(=O)C(Cc1ccccc1)NC(=O)OCc1ccccc1)C(=O)CF` (stereo not given) is higher in cell viability: 0.932 for the first, 0.979 for the second.

Compared with `O=C([O-])CN(CCN(CC(=O)[O-])CC(=O)O)CC(=O)[O-].[Na+].[Na+].[Na+]` [Edetate Trisodium], `CC(=O)N[C@H]1CSSC[C@@H](C(N)=O)NC(=O)[C@H](C(C)C)NC(=O)[C@H](C)NC(=O)[C@H](Cc2c[nH]cn2)NC1=O` [Exherin trifluoroacetate] is lower in cell viability: 1.15 for the first, 1.11 for the second.

First: O=C(NO)c1cnc(NC2(c3ccccc3)CC2)nc1
Second: Cc1ccc(C(=O)Nc2ccc(CN3CCN(C)CC3)c(C(F)(F)F)c2)cc1C#Cc1cnc2cccnn12 [Ponatinib]
The cell viability of the first is higher: 1.01 for the first, 0.834 for the second.

Going from `O=c1cc(-c2ccc(O[C@@H]3O[C@H](CO)[C@@H](O)[C@H](O)[C@H]3O)cc2)oc2cc(O)c([C@@H]3O[C@H](CO)[C@@H](O)[C@H](O)[C@H]3O[C@@H]3OC[C@H](O)[C@H](O)[C@H]3O)c(O)c12` [Vaccarin] to `O=c1[nH]c(=O)n([C@@H]2O[C@H](CO)[C@@H](O)[C@H]2O)cc1F` [5-Fluorouridine], the cell viability falls from 0.919 to 0.837.

First: C[C@H]1COC2(CCN(c3nc(=O)c4cc(C(F)(F)F)cc([N+](=O)[O-])c4s3)CC2)O1
Second: CS(=O)(=O)Nc1ccc([N+](=O)[O-])cc1OC1CCCCC1
The cell viability of the first is lower: 1.05 for the first, 1.12 for the second.

Going from `Cc1cc(F)c(C(=O)Nc2cccc(-c3nncn3C(C)C)n2)cc1-n1cnc(C2CC2)c1` [Selonsertib] to `CC(C)n1ncnc1-c1cn2c(n1)-c1ccc(O[C@@H](C)C(N)=O)cc1OCC2`, the cell viability falls from 0.918 to 0.717.

Compared with `Cc1nc(-c2cn3c(n2)-c2ccc(-c4cnn(C(C)(C)C(N)=O)c4)cc2OCC3)n(C(C)C)n1` [Taselisib], `COc1cc2c(NC3CCN(C(C)C)CC3)nc(C3CCCCC3)nc2cc1OCCCN1CCCC1` is higher in cell viability: 0.425 for the first, 1.15 for the second.

Compound `O[C@H]1[C@H]2c3cc4c(cc3CN3CCC(=C[C@@H]1O)[C@H]23)OCO4` [Lycorine chloride] has a cell viability of 0.966.

Source: the supplement of paper PMC10600219
